Results filed as inconclusive are left out. A call without a number means that no potency is given here. Values without a mark were called inactive. The source made the active and inactive calls. Calls follow the shape of the dose curve; as a rule, active = well fitted activation curve with a large enough effect in the repeat runs; inconclusive = weak or mixed curves; inactive = flat fitted curve, though single readings scatter.
Potency is read from the fitted curve at half-maximal effect.

The test is described as follows: A CellTox Green Cytotoxicity Assay to monitor cytotoxicity in HepG2 cells - 32 hour (AID 1224883). Also: nearly all actives have a fitted effect of over 50% in size. The note with it: CellTox Green fluorescence; series mostly up to 76.8 µM. The source says: National Center for Advancing Translational Sciences [NCATS]
NIH Chemical Genomics Center [NCGC]
U.S. Environmental Protection Agency [EPA]
National Institutes of Environmental Health Sciences [NIEHS]
National Toxicology Program [NTP]
Cell-based models are critical for drug discovery. Determining the natural cytotoxic effects resulting from test compounds is an essential research activity. A CellTox Green Cytotoxicity Assay to monitor cytotoxicity in real time of continues cell culture during 40 hours of the compound treatment was used to screen Tox21 10K library compounds in HepG2 cells. CellTox Green Cytotoxicity Assay is a nonlytic, homogeneous, biofluorescent method to measure cytotoxicity in cell culture after experimental manipulation. The assay system uses a proprietary asymmetric cyanine dye that is excluded from viable cells but preferentially stains the dead cell's DNA. […] Viable cells produce no appreciable increases in fluorescence. Therefore, the fluorescence signal produced by the binding interaction with dead cell DNA is proportional to cytotoxicity.
The mixture of HepG2 cell suspension and reagents were dispensed at 600cells/6 ul/well in 1536-well tissue culture treated black solid bottom plates using a Multidrop dispenser. After the assay plates were incubated at a 37 C/5% CO2 incubator for 5 hours, 23 nL of compounds dissolved in DMSO, positive and negative controls was transferred to the assay plate by a pintool work station. The plates were incubated at 37 C for 40 hours. The fluorescence intensity were measured at 0h, 8h, 16h, 24h, 32h and 40h time points using ViewLux plate reader during compound treatment.
Regarding `C=CCCCCCC`, the Potency entry was “inactive”.
Consider `CCCCCCOC(=O)CCC`, for which the Potency entry is “inactive”.
For the molecule `NC[C@H]1O[C@H](O[C@H]2[C@H](O)[C@@H](O[C@H]3O[C@H](CO)[C@@H](O)[C@H](N)[C@H]3O)[C@H](N)C[C@@H]2N)[C@H](O)[C@@H](O)[C@@H]1O`, the cytotoxicity increase was 13.2% [at 6.97 µM].
Take `Oc1ccc(Sc2ccc(O)cc2)cc1`: the Potency result is “inactive”.
`O=C(O)COC(=O)Cc1ccccc1Nc1c(Cl)cccc1Cl`: the Potency result is “inactive”.
For the molecule `CN1CCN(C2=Nc3cc(Cl)ccc3Nc3ccccc32)CC1`, the Potency was 23.9 µM (active).
Same read-out and setting: as for `CC(C)NCC(O)c1cc(O)cc(O)c1` (stereo not given), the entry is “inactive”.
Same read-out and setting: as for `O=C1c2cccc(O)c2C(=O)c2c(O)cc(CO)cc21`, the entry is “inactive”; as for `c1ccc(CNCc2ccccc2)cc1`, “inactive”; as for `CC(C)CCCCCCOC(=O)c1ccc(C(=O)OCCCCCCC(C)C)c(C(=O)OCCCCCCC(C)C)c1`, “inactive”.
Same read-out and setting: as for `CC(=O)CC(=O)c1ccccc1`, the entry is “inactive”.
Consider `CC(C)NCC(O)COc1ccc(CC(N)=O)cc1` (stereo not given), for which the Potency result is “inactive”.
Still for that read-out and setting: as for `COc1ccc(C(C)=O)cc1`, the entry is “inactive”.
Regarding `NCCCOCCOCCOCCCN`, the Potency entry is “inactive”.
On the same count and under the same terms, as for `Cc1ccccc1N=Nc1ccc(N=Nc2c(O)ccc3ccccc23)c(C)c1`, the entry is “inactive”; as for `COCCOCCOCCOCCOC`, “inactive”; as for `CCCC(C)C`, “inactive”.
As to `O=S1(=O)c2cccc3cccc(c23)N1CCCN1CCN(c2ccc(F)cc2)CC1`, the Potency result is “inactive”.
The same measure, in the same setting: as for `CCCCCCCCCCCCCCC1CO1` (stereo not given), the entry is “inactive”; as for `N#Cc1cc2ccccc2c2ccccc12`, “inactive”.
On the same count and under the same terms, as for `Cc1cc(O)ccc1N`, the entry is “inactive”; as for `CCc1nn(C2CCCCC2)c2cc(C3(C#N)CCC(C(=O)O)CC3)ccc12` (stereo not given), “inactive”.
For `NC(N)=NN=C(/C=C/c1ccc([N+](=O)[O-])o1)/C=C/c1ccc([N+](=O)[O-])o1`, the Potency was 2.39 µM (active).
Same read-out and setting: as for `CCCC(=O)OCC`, the entry is “inactive”; as for `C=CC[N+]1([C@H]2C[C@H]3[C@@H]4CC[C@H]5C[C@H](OC(C)=O)[C@@H](N6CCCCC6)C[C@]5(C)[C@H]4CC[C@]3(C)[C@H]2OC(=O)CC)CCCCC1`, “inactive”.
Still for that read-out and setting: as for `COc1ccc([C@@H]2Sc3ccccc3N(CCN(C)C)C(=O)[C@@H]2OC(C)=O)cc1`, the entry is “inactive”; as for `CC(C)(C)c1ccc(OCC2CO2)cc1` (stereo not given), “inactive”; as for `CN(C(=O)CCCOc1ccc2[nH]c(=O)ccc2c1)C1CCCCC1`, “inactive”.
On the same count and under the same terms, as for `NCCCN(CCO)CCO`, the entry is “inactive”.
With `COC(=O)C(C)=O`, the Potency entry is “inactive”.
Regarding `ClC(Cl)(Cl)c1ccc(C(Cl)(Cl)Cl)cc1`, the Potency result was “inactive”.
Still for that read-out and setting: as for `Cc1ccc(O)c([C@H](CCN(C(C)C)C(C)C)c2ccccc2)c1`, the figure is 21.3 µM (active); as for `C=CC(=O)OCC(C)OCC(C)OCC(C)OC(=O)C=C` (stereo not given), 54.9 µM (active).
The same measure, in the same setting: as for `Cc1ccccn1`, the entry is “inactive”.
In the case of `NCc1ccccc1`, the Potency entry was “inactive”.
On the same count and under the same terms, as for `CCCCCCCCCC(=O)OCC`, the entry is “inactive”; as for `Cc1ncsc1CCO`, “inactive”; as for `C=C(C)C(=O)OCCN(C)C`, “inactive”.
As for `CC(C)c1ccc2c(C(C)C)cc(C(C)C)c(S(=O)(=O)O)c2c1`, the Potency result is “inactive”.
As for `CC(C)(C)c1cc(CO)cc(C(C)(C)C)c1O`, the Potency result was “inactive”.

The values are drawn from PubChem BioAssay (Tox21).
